This is an account of results in article PMC7862700, “An all-to-all approach to the identification of sequence-specific readers for epigenetic DNA modifications on cytosine”.

What all share (test): DAPPL (digital affinity profiling via proximity ligation, sequencing); 10 mM Tris-HCl pH 7.5, 50 mM NaCl, 1 mM DTT, 4% glycerol, room temperature, 30 min; GST-TFs on glutathione beads, 16-mer random dsDNA library, 0.1% formaldehyde crosslink after washing; high values mean tight binding
Common to all, as to conditions: protein: recombinant; tags: N-terminal GST; dsDNA, one strand shown

One experiment deals with T1, ELK4 (Homo sapiens, UniProt P28324-2 1-405).
T1 sequence: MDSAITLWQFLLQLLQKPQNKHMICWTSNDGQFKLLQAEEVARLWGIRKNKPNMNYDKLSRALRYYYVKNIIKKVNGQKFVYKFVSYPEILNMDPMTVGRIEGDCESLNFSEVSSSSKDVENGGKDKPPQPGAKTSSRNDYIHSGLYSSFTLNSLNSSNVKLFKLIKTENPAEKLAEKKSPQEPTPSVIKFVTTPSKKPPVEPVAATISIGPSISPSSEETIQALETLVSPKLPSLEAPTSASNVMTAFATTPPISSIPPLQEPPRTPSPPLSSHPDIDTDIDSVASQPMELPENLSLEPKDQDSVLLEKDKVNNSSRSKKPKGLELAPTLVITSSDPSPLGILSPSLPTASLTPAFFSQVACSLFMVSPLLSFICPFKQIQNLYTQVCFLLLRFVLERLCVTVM
The method in brief:
(§1)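 Binding signal is each hexamer's read frequency for a factor divided by its frequency in the tag-only sample. The factors were GST-fused human transcription factors from yeast, captured on glutathione beads, DNA-barcoded and pooled with that sample. Pools were incubated with 200 nmole of a random double-stranded 16-mer DNA library in Tris/NaCl/DTT/glycerol buffer at room temperature for 30 min, then washed, crosslinked with 0.1% formaldehyde, proximity-ligated with BsaI/T4 ligase (1 h, 37 °C), PCR-amplified and sequenced on an Illumina NextSeq500.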

The target of a further experiment is T2, SPDEF (Homo sapiens, UniProt O95238 1-335).
T2 sequence: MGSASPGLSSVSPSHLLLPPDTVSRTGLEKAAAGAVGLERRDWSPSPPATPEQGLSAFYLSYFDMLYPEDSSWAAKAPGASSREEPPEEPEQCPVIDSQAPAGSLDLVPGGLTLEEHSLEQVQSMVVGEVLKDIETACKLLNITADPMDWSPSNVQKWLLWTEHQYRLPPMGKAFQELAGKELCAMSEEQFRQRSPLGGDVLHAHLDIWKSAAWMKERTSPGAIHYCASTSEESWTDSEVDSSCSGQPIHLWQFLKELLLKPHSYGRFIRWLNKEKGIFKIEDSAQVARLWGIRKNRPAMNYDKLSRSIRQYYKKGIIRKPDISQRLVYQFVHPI
The gist of the method:
as §1

In the next experiment the target is T3, GABPA (Homo sapiens, UniProt Q06546 1-454).
T3 sequence: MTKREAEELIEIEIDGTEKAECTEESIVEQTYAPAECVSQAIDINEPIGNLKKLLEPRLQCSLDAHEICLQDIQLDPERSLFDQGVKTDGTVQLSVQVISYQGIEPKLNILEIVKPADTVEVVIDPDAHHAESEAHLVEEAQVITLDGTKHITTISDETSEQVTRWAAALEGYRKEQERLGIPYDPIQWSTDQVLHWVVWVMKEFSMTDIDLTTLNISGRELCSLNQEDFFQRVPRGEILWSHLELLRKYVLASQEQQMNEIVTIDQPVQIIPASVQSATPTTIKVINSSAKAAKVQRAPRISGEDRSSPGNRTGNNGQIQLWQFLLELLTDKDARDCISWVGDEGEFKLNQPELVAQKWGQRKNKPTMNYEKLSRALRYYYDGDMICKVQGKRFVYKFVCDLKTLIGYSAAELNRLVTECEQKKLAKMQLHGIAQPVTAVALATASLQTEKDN
The method in brief: as §1

The target of another experiment is T4, EHF (Homo sapiens, UniProt Q9NZC4 1-300).
T4 sequence: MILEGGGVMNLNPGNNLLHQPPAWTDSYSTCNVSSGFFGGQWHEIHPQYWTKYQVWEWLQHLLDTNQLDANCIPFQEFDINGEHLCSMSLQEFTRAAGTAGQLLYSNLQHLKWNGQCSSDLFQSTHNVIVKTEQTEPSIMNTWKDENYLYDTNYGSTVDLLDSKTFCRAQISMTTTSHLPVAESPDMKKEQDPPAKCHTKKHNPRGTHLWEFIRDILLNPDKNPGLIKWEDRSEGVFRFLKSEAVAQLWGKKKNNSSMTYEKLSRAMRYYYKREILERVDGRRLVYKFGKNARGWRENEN
The gist of the method: as §1

The target in another experiment is SPI1 (Homo sapiens, UniProt P17947 1-270). The gist of the method:
as §1

Another experiment has as its target T5, ELF3 (Homo sapiens, UniProt P78545 1-371).
T5 sequence: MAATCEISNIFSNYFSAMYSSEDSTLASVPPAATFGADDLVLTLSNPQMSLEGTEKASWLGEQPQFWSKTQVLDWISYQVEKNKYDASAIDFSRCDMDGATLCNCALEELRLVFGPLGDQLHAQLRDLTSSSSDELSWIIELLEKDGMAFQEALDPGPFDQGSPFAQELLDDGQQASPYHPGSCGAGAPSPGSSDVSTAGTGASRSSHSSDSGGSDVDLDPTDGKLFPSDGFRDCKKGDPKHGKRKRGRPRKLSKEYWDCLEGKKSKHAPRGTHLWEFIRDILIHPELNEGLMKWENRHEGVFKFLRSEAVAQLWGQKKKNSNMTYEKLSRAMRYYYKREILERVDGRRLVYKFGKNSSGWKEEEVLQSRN
The gist of the method:
as §1

The target in the next experiment is ETV1 (Homo sapiens, UniProt P50549 1-477). The method in brief: as §1
In the next experiment the target is T6, ETV2 (Homo sapiens, UniProt O00321 1-342).
T6 sequence: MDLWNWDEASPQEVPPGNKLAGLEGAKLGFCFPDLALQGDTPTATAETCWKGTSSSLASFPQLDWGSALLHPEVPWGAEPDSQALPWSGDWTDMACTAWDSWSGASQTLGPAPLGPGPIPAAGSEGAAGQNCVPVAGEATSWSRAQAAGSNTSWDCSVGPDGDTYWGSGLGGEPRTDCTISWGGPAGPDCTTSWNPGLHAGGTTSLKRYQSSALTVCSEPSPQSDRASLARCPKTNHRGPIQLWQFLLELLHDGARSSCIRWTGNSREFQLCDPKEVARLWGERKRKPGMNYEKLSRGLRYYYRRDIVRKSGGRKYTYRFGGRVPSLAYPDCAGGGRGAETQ
The gist of the method: as §1

The next experiment deals with T7, ELK1 (Homo sapiens, UniProt P19419 1-428).
T7 sequence: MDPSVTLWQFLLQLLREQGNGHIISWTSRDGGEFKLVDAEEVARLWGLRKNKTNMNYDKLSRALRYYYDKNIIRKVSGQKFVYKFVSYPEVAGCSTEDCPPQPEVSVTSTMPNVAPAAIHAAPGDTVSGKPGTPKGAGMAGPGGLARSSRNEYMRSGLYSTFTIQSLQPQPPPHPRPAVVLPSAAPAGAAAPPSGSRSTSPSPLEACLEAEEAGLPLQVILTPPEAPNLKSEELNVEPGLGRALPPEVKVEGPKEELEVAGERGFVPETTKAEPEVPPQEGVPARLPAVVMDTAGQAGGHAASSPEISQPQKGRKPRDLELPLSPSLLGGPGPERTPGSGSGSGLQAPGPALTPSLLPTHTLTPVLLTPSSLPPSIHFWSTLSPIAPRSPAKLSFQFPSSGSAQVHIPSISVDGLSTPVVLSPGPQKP
The gist of the method:
as §1

For a further experiment, the target named is T8, ERG (Homo sapiens, UniProt P11308 1-479).
T8 sequence: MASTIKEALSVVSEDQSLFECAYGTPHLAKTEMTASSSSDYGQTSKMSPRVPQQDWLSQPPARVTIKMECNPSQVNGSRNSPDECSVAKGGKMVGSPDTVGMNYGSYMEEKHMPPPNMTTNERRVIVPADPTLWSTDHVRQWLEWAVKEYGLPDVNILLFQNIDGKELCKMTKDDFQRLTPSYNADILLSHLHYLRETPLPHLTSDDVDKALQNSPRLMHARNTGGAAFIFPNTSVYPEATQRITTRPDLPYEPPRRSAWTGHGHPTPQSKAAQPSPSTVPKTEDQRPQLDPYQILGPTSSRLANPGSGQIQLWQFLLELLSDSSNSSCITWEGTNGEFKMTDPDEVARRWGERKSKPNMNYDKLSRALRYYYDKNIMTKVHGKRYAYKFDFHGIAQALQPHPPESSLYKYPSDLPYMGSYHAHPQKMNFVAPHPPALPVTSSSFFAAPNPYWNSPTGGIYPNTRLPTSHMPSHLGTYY
The gist of the method:
as §1

For another experiment, the target named is SPIB (Homo sapiens, UniProt Q01892 1-262). The gist of the method: as §1
The target in a further experiment is T9, ELF5 (Homo sapiens, UniProt Q9UKW6-2 1-255).
T9 sequence: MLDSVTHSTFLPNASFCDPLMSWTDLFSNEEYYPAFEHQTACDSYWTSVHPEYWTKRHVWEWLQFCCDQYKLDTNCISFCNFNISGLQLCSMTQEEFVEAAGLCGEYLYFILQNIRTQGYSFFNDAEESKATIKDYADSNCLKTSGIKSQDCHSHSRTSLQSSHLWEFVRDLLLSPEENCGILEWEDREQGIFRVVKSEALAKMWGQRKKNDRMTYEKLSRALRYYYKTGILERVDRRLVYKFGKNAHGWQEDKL
The method in brief:
as §1

The target in the next experiment is T10, ELK3 (Homo sapiens, UniProt P41970 1-407).
T10 sequence: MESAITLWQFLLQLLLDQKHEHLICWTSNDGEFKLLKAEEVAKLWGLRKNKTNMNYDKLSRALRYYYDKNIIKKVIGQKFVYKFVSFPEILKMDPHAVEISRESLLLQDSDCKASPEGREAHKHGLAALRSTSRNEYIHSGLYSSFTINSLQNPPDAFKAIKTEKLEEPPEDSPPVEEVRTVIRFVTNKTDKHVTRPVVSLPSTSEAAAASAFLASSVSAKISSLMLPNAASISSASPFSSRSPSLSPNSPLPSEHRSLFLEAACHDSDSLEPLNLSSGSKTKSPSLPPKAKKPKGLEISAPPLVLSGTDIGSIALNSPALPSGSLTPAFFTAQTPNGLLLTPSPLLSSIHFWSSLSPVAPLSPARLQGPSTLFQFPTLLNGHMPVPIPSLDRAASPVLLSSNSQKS
The gist of the method:
as §1

Another experiment addresses T11, ETV7 (Homo sapiens, UniProt Q9Y603 1-341).
T11 sequence: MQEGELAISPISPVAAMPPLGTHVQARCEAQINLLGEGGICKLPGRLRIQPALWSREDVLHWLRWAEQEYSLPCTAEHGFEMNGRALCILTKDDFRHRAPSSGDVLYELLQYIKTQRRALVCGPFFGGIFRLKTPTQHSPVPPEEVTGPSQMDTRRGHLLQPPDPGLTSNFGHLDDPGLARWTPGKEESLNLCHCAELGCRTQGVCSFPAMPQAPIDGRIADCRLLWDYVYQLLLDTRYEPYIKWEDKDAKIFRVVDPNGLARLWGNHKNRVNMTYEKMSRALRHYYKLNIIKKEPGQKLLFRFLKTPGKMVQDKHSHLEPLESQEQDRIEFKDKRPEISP
The gist of the method:
as §1

The next experiment addresses T12, ETV3 (Homo sapiens, UniProt P41162-2 1-143).
T12 sequence: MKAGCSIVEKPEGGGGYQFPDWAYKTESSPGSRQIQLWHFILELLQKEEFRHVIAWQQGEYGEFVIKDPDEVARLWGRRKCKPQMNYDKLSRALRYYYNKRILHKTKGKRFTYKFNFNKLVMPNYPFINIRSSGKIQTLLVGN
The gist of the method: as §1

The next experiment deals with CRX (Homo sapiens, UniProt O43186 1-299). The gist of the method:
as §1

The target in another experiment is T13, ETV3L (Homo sapiens, UniProt Q6ZN32 1-361).
T13 sequence: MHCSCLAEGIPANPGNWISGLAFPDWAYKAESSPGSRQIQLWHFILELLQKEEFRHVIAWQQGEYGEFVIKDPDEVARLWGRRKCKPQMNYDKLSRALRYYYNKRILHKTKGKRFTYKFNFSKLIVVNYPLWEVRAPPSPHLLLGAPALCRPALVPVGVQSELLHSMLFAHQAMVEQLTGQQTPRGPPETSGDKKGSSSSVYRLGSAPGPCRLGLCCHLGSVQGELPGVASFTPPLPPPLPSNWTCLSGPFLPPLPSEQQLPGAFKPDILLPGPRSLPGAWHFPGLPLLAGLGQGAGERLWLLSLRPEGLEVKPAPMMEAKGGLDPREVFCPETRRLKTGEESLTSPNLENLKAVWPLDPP
The method in brief:
as §1

Chain of CRX (O43186 whole entry): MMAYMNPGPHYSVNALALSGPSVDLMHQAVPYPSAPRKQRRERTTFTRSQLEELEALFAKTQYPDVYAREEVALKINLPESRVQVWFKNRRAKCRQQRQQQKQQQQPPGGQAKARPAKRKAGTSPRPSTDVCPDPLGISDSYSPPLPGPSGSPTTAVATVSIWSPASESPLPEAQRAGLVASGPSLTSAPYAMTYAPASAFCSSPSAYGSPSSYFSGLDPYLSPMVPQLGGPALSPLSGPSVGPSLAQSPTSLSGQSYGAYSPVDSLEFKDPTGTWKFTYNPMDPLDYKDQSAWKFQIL
Chain of ETV1 (P50549 whole entry): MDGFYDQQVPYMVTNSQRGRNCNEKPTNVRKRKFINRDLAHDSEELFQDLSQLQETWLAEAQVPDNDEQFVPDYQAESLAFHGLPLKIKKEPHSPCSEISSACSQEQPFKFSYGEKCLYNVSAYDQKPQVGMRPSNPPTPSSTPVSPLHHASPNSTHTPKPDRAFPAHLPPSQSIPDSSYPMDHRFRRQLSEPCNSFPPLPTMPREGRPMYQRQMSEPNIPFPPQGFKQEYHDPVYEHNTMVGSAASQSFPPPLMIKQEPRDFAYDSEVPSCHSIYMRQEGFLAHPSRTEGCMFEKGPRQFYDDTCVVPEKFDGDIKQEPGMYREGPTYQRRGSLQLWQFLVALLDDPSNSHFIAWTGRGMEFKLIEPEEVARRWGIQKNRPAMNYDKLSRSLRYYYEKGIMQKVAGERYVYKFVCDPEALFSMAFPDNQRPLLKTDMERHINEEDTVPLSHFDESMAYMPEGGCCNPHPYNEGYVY
Chain of SPIB (Q01892 whole entry): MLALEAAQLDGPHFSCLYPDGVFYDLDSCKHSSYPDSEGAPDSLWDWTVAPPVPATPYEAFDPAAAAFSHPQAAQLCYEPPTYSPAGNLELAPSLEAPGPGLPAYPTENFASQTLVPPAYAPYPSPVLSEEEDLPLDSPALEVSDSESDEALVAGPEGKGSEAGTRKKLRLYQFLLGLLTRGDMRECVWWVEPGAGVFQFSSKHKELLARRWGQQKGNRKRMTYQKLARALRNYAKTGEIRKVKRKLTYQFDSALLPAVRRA

For GTGTTG, the binding signal is 1.06 fold enrichment (6-mer frequency, TF over GST control) with ELK4 and 1.01 fold enrichment (6-mer frequency, TF over GST control) with SPDEF.

For GTGCAA, the binding signal is 1.02 fold enrichment (6-mer frequency, TF over GST control) with GABPA; 1 fold enrichment (6-mer frequency, TF over GST control) in the experiment with EHF; 1.06 fold enrichment (6-mer frequency, TF over GST control) with SPI1; 1.05 fold enrichment (6-mer frequency, TF over GST control) in the experiment with ELK4; 1.07 fold enrichment (6-mer frequency, TF over GST control) with ELF3; 1.05 fold enrichment (6-mer frequency, TF over GST control) in the experiment with ETV1.

As to GCGTCA, the binding signal in the experiment with ELK4 is 1.01 fold enrichment (6-mer frequency, TF over GST control); with ETV2, 1.06 fold enrichment (6-mer frequency, TF over GST control).

GATCCG: the binding signal is 1.01 fold enrichment (6-mer frequency, TF over GST control) with ELK1; 1.04 fold enrichment (6-mer frequency, TF over GST control) with ERG; 1.05 fold enrichment (6-mer frequency, TF over GST control) with SPIB; 1 fold enrichment (6-mer frequency, TF over GST control) with ELK4; 1.65 fold enrichment (6-mer frequency, TF over GST control) with SPDEF; 1.02 fold enrichment (6-mer frequency, TF over GST control) in the experiment with ELF5.

For CAAGCC, the binding signal was 1.03 fold enrichment (6-mer frequency, TF over GST control) with GABPA; 1.06 fold enrichment (6-mer frequency, TF over GST control) in the experiment with ELK3; 1.07 fold enrichment (6-mer frequency, TF over GST control) with ELK4; 1.06 fold enrichment (6-mer frequency, TF over GST control) with ETV2; 1.12 fold enrichment (6-mer frequency, TF over GST control) with ELF3; 1.02 fold enrichment (6-mer frequency, TF over GST control) with ETV7. The binding signal with ETV3 was 1.02 fold enrichment (6-mer frequency, TF over GST control).

As to GCGTTA, the binding signal is 1.09 fold enrichment (6-mer frequency, TF over GST control) in the experiment with ELK3; 1.02 fold enrichment (6-mer frequency, TF over GST control) in the experiment with ELK4; 1.06 fold enrichment (6-mer frequency, TF over GST control) with CRX; 1.04 fold enrichment (6-mer frequency, TF over GST control) in the experiment with ETV3L.
